Over roughly 33,000 sequences, “E-score (-0.5 to 0.5)” has its median near -0.054; the highest 2% begin near 0.39. Only a selection was taken, and the highest values are over-represented in it overall.
target: Ylr278c (UniProt Q05854); test: PBM E-score (8-mer binding enrichment) (E-score (-0.5 to 0.5)); higher = stronger / more preferred TF binding; conditions: protein concentration: 200 nM; construct: GST-DNA-binding domain
Description: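 Universal 'all 10-mer' protein binding microarrays (Agilent AMADID 015681) probed with GST-tagged S. cerevisiae TFs (full-length or DBD) made by in vitro transcription/translation (PURExpress), about 100-200 nM. Bound TF was detected with fluorescent anti-GST. Each ungapped 8-mer (which stands for itself and its reverse complement) is scored by the PBM enrichment score (E-score), a modified Wilcoxon-Mann-Whitney statistic from -0.5 to +0.5, computed with the Universal PBM Analysis Suite. Scale: above 0.35 generally sequence-specific binding.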

UniProt Q05854, sequence (Q05854 whole entry, the tested form may be a part): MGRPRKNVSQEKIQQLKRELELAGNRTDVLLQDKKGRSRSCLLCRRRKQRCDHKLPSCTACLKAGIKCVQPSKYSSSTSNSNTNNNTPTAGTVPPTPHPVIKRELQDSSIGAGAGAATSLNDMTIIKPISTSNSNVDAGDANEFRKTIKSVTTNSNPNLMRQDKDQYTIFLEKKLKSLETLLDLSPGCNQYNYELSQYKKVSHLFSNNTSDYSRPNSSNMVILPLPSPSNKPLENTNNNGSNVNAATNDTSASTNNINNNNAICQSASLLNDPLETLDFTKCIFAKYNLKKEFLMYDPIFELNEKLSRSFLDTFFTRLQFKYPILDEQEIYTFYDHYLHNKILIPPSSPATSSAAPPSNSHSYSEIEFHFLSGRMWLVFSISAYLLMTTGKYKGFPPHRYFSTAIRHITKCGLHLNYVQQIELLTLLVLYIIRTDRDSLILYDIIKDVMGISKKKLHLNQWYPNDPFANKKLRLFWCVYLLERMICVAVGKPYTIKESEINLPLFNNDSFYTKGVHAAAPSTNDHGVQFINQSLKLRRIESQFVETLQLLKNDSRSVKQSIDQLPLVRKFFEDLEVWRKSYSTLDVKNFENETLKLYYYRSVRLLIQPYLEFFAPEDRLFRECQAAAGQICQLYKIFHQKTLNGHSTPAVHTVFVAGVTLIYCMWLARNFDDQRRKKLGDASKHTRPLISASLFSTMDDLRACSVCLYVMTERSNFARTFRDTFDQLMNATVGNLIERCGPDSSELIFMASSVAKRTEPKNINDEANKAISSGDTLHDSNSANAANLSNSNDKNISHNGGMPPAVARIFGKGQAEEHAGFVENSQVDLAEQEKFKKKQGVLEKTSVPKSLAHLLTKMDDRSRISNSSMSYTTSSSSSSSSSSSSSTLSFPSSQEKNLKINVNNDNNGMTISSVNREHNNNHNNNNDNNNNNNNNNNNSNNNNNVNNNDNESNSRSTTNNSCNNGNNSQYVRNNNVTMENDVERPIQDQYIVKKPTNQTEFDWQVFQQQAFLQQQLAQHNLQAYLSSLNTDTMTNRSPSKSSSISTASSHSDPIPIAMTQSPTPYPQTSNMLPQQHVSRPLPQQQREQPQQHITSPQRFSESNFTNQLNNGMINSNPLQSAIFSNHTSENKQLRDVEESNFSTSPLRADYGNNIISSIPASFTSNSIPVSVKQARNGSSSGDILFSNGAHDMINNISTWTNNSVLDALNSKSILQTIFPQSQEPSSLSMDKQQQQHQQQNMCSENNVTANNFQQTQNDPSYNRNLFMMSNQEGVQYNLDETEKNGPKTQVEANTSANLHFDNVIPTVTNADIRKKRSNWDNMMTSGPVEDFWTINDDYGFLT

Sequence | PBM E-score
GAATGCGC | 0.182
CACCTCCG | 0.425
CAGGAGAA | 0.0274
CAGGCGGA | 0.327
GGCCGGAA | 0.422
AGTAGATG | -0.0703
ATGTCGGG | 0.222
TCTCGGAA | 0.414
GCGCGCAA | 0.219
CTCCCCGC | 0.288
ATCCGCCG | 0.401
AGCCCGGC | 0.332
AGGAACTC | 0.0174
AGCTCCTC | -0.144
GATACCTA | -0.0272
ACGCCCGG | 0.305
ACGGATAA | 0.293
GCCCGACA | 0.216
GTCACCCA | -0.109
GTGGTATA | -0.188
CTCCGTTC | 0.394
AGTTAGAC | -0.0203
AAACGGAC | 0.197
ACGGACAC | 0.194
AAGCGCAA | 0.0312
GGGGATTA | 0.175

Sequence | PBM E-score
CCCTCGGC | 0.207
CGCCTAAA | -0.186
ACGCTACT | 0.0556
CGCCGCCC | 0.284
TCCGAGGA | 0.401
ATTCTCTA | -0.0579
AGGAGCAA | -0.0147
AGTCGGAT | 0.282
ACTCTTCA | -0.191
CTGAGTTA | -0.248
ACGTACTG | -0.138
GTCTACTA | -0.0894
ATTGTCCG | 0.452
GTTTCGAA | -0.0713
GGCCGAAA | 0.254
GTTCGCAA | -0.0313
ACCCCGAC | 0.39
GCCGGATA | 0.4
ACTACTCG | 0.0653
ATGCAGCG | 0.0411
CGGACAAC | 0.389
AGCGGAAC | 0.333
AGATCGCC | -0.00696
CGAGCAAC | -0.00501
GACCCGGC | 0.184
GCAGTTCC | 0.169

Sequence | PBM E-score
CGGGATTC | 0.392
ACCGCGGA | 0.407
CCAGACGA | -0.149
AATCCACA | -0.0935
TAAGGGCA | -0.144
AGATTGGG | 0.0161
CGGAATAG | 0.391
TCTGCACA | 0.0219
AGGAGAGC | -0.275
AGCGGAAG | 0.305
CTGTCCGA | 0.335
ATCCCCGA | 0.379
AAAGTCCA | -0.0593
GTCATGAC | 0.0612
CTACACGC | -0.235
CACCCGGA | 0.365
AGAACCGG | 0.345
GTTTCGTA | 0.0178
AGAAGCCG | 0.241
AAATTCCA | 0.115
AAGGTGGG | -0.161
GGGAGAAC | -0.0233
ATTGGACG | -0.00534
GGCCGAGA | 0.272
ACTCCGTG | 0.449
AGAGGTGC | 0.0557

Sequence | PBM E-score
CGTGGTAG | -0.0716
CCGGCGGA | 0.456
AGACCGAT | 0.163
AGTCGGAA | 0.408
CTGAGGGC | -0.251
GACGCACA | 0.146
CGGAGCGA | 0.415
ACGCGAAC | -0.00887
CCGGACCG | 0.426
CCCACCGG | 0.41
CTCTCGAA | -0.33
CCCGGACG | 0.273
GGACACAC | 0.149
CGAGCTTC | 0.028
ACATCCGG | 0.444
AATCCGAC | 0.402
AACCTAGG | -0.102
TATCGGCA | 0.264
GTGCTAGA | -0.277
AGACGGAG | 0.392
CGGTCCGA | 0.455
CCACGGAC | 0.272
GTATCGGA | 0.431
AGGAGCAG | -0.00465
ACGTCGGA | 0.385
GTTCCGAA | 0.373

Sequence | PBM E-score
GGATGCCA | -0.277
CAACCCCC | -0.0384
GTAAATGA | 0.024
CGAACGGA | 0.312
CCCCGGGC | 0.342
AATAGATA | -0.126
AAATTCCC | 0.254
GATTGCAC | 0.0435
GCCTAGCA | -0.245
CATCCTTC | -0.0925
CCAATGTC | -0.156
ATCTCTGG | -0.239
AAGGAGTA | -0.0326
GGTTCCGA | 0.384
TAGTCCAA | -0.0998
ACGCTCCC | 0.0269
GTCCGCCA | 0.293
AACTCCCT | -0.072
CACCGGAC | 0.439
GAGTCGAC | 0.00525
ACGGAAAA | 0.346
ATATCGGA | 0.391
CGAGAACG | 0.232
ACAGGCCG | 0.156
GTGCCGTA | 0.0749
TATATCCA | -0.171

Sequence | PBM E-score
GCAGAGCC | -0.128
GCCCCGAA | 0.301
AAACAGAA | -0.207
ACCGAGAA | 0.109
CAACTCGC | -0.0405
ATACTTGA | -0.345
CGTCCATC | 0.145
ATTCGGAC | 0.392
AATCCGAA | 0.39
CTCGGATA | 0.215
TAGAGGAA | -0.211
AGGCTGCA | -0.242
CCACTGAG | -0.208
AGGCGGAG | 0.39
ACTGTCAG | -0.147
CCTCCTGA | -0.172
GGCGGAGA | 0.444
CGATTCCG | 0.396
CCGTTCCA | 0.0158
AACCCCCG | 0.26
GCTTGGCA | -0.34
AGCAATCA | -0.118
AGTCGGGA | 0.142
GTGGAGAA | -0.0956
AGCAGGAT | -0.079
CCGGTCCG | 0.45

Sequence | PBM E-score
AAGTTCAT | 0.154
CAGTCATG | -0.129
GGGCGGAA | 0.364
CCTCGGAA | 0.39
GGGACAAC | -0.104
TCCCGAAA | 0.238
ATACAGCA | -0.0117
ACCGGCCG | 0.392
AGTGTTAT | -0.0541
ATCCCGTG | 0.212
GAGGAGAC | -0.0694
CGGCCTTC | 0.394
ACCTCTGA | -0.0775
AGCGGAAA | 0.358
ACTCCTCA | -0.21
ATAGATGG | -0.132
ACCGGACG | 0.369
GTCCGAGA | 0.416
AAACCGGC | 0.356
GTGGCCTA | -0.135
AGCTAGAC | -0.174

— the supplement of paper PMC3334620
